The record followed here is ChEMBL document CHEMBL3988442, “University of Dundee, Small-Polar-MMV Screening Library” (2021).

The campaign covered roughly 69,000 compounds. About 420 (0.61%) showed an effect of 50% or more. For the sample, strong results were picked, then their nearest neighbours and some compounds at random.

The target of the assay is T1, Histidine--tRNA ligase (Leishmania infantum) (UniProt A4I591).
T1 sequence (whole entry): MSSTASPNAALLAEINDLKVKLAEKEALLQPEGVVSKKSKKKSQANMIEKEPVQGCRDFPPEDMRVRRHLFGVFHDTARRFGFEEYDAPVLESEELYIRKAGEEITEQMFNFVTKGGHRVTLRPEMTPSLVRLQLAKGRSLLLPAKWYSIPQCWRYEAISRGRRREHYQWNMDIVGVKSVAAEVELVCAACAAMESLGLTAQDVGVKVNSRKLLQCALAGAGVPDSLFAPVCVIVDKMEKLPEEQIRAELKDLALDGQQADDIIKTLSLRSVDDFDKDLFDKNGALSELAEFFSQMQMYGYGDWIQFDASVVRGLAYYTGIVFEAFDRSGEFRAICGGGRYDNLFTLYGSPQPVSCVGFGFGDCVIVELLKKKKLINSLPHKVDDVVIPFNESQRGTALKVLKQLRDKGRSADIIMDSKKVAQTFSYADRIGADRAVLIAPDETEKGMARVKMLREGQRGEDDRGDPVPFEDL
The assay can be described thus: Leishmania infantum Histidine tRNA synthetase (LdHisRS). It is filed as functional. Set-up: scale not given: in the data most compounds retested in dose-response had high values. As to conditions: 30 µM.
Regarding `O=C(N[C@@H]1CN(Cc2ccoc2)C[C@@H]2CCCO[C@@H]21)C1CCC1`, the Percent Effect was 11.8%.

`COCc1nc2cc(NCc3ccncc3)ccc2o1`: the Percent Effect worked out at 100%.

`Fc1ccc(F)c(CN2CCC(c3cc4ncccc4cn3)CC2)c1`: the Percent Effect was found to be 35.2%.

With `O=S(=O)(C1CC1)N1CCO[C@H]2[C@H](OCCN3CCCC3)CC[C@@H]21`, the Percent Effect turned out to be 15.1%.

On to `Nc1cccnc1N1CCN(c2ccccc2)CC1`, for which the Percent Effect is 8.33%.

`Cc1nc(CN(C)CC2CCCN2c2cccnn2)nc2ccccc12` (configuration not stated): the Percent Effect came to 74.4%.

As to `COCCN1CCO[C@@H]2CN(C(=O)COc3ccc(C)cc3)C[C@@H]2C1`, the Percent Effect is 10.3%.

Regarding `Cc1noc([C@H]2COC[C@H]3CN(C(=O)Cc4ccc(F)cc4)C[C@H]32)n1`, the Percent Effect stood at 9.62%.

`CCCN(CCc1ccccn1)C(=O)CCc1cnn(C)c1`: the Percent Effect stood at 1.21%.

As for `CNC(=O)[C@H]1C[C@@H]2CN(S(=O)(=O)c3cccc(F)c3)C[C@@H]2N1C`, the Percent Effect was 28.6%.

Regarding `Cc1ccc(CN2CC[C@@H]3O[C@@H](C(=O)N4CCN(C)CC4)C[C@@H]32)cc1`, the Percent Effect worked out at 9.62%.

As for `COc1ccc(-n2cc(CNC(=O)c3cc[nH]n3)nn2)cc1`, the Percent Effect came to 31.2%.

Consider `COCCn1cc(NC(=O)C(C)CCc2ccccc2F)ccc1=O` (configuration not stated), for which the Percent Effect was 102%.

For the molecule `COc1ccc(NC(=O)CCC(C)C)c(N2CCN(C(C)=O)CC2)n1`, the Percent Effect stood at 11.6%.

For the molecule `Cc1cc(F)ccc1NC(=O)Cn1cc(C(=O)O)ccc1=O`, the Percent Effect worked out at 21.7%.

Consider `COc1cc(N2C[C@H]3CCC[C@@H](CN4CCOCC4)[C@H]3C2)ncn1`, for which the Percent Effect was 17.4%.

As to `c1ccc2c(c1)CCN(c1nc(-c3ccncc3)nc3c1CCNC3)C2`, the Percent Effect amounted to 101%.

As to `CN(C)CCN1CCO[C@@H]2CCN(C(=O)c3cccn3C)CC[C@H]21`, the Percent Effect amounted to 52.8%.

With `Cc1nc(-c2cc(F)c3c(c2)CC(CN)O3)c[nH]1` (configuration not stated), the Percent Effect came out at 26.2%.

Consider `Cc1nc(CN2C[C@@H]3CN(C(=O)c4cnccn4)C[C@@H]3C2=O)cs1`, for which the Percent Effect amounted to 2.94%.

Consider `CC(=O)N1CCC2(CC1)CC[C@@]1(C(=O)N(C)C)CN(S(C)(=O)=O)C[C@@H]21`, for which the Percent Effect was 13.2%.

Consider `Cc1ccc(CN2CC[C@@H]3OCCN(S(C)(=O)=O)[C@H]3CC2)s1`, for which the Percent Effect turned out to be 7.55%.

Take `O=C(Cn1c(-c2ccco2)cc2cccnc21)N1CCCC1`: the Percent Effect stood at 76.5%.

In the case of `Cc1nc(COC[C@@]23CCC[C@@H]2CN(Cc2nccs2)C3)cs1`, the Percent Effect was found to be 15.8%.

On to `Cc1nn(C)c(C)c1-c1cc(-c2cnn(C)c2C2CC2)c(C#N)c(N)n1`, for which the Percent Effect came out at 19%.

For `COc1cccc(C2C3=C(COC3=O)Nc3[nH]nc(C)c32)c1OC` (configuration not stated), the Percent Effect was 16.7%.

For `Cc1ccc(CN2C[C@@H](OCc3csc(C)n3)[C@H]3COC[C@H]32)s1`, the Percent Effect stood at 21%.

Consider `Cc1nc(C)n(CC2CCCN2Cc2nc3ccccc3nc2C)n1` (configuration not stated), for which the Percent Effect was 17.6%.

For `Cc1cc(C(=O)N2C[C@H]3CC[C@@H]2CN(C)C3)ccc1Cl`, the Percent Effect worked out at 7.14%.

Take `CS(=O)(=O)CCn1ccc(NC(=O)Cc2cccc(Cl)c2)n1`: the Percent Effect was 15.3%.

With `COCCc1ncc(-c2c(C#N)c(N)nc3c2CCc2[nH]ccc2-3)cn1`, the Percent Effect turned out to be 103%.

As for `O=C(C1CCC1)N1CCN(Cc2ccc(F)cc2)[C@H]2CS(=O)(=O)C[C@H]21`, the Percent Effect came out at 17.8%.

With `O=C(C1CCCC1)N1C[C@@H]2CCN(c3cnccn3)C[C@@H]2C1`, the Percent Effect came out at 30.3%.

Take `COc1ccc2c(c1)CC(NCc1cccc(NC(C)=O)c1)CC2` (configuration not stated): the Percent Effect turned out to be 43.6%.

Turning to `N#Cc1cccc(CN2CCN(C(=O)C3CCC3)[C@@H]3CS(=O)(=O)C[C@@H]32)c1`, the Percent Effect came out at 23.3%.

With `CCCc1ccc(S(=O)(=O)Nc2ccc(=O)n(C)c2)cc1`, the Percent Effect worked out at 29.1%.

For `CN(C)C(=O)CN1CC[C@H]2CN(S(C)(=O)=O)C[C@@H]2C1=O`, the Percent Effect is 15.5%.

`CCCn1cc(NC(=O)c2cccnc2O)ccc1=O`: the Percent Effect was found to be 17.1%.

With `Cc1ccc(NS(=O)(=O)c2cnn(Cc3ccccc3)c2)c(C(=O)O)c1`, the Percent Effect stood at 23.9%.

For the molecule `Cc1nnc(N2CCc3cnc(C(C)C)nc3C2)c(C#N)c1C`, the Percent Effect stood at 46.7%.

In the case of `CNC(=O)[C@@H]1COC[C@H]2CN(C(=O)c3ccc(C)c(F)c3)C[C@H]21`, the Percent Effect is 12.3%.

In the case of `CCCn1nc2c(cc1=O)CN(Cc1nc(C)c3ccccc3n1)CC2`, the Percent Effect stood at 27.1%.

Turning to `CCCn1cc(NC(=O)c2ccncc2)ccc1=O`, the Percent Effect was found to be 104%.

Consider `Cc1cc(-c2nn(C)c(Cl)c2CN2CC[C@H](CO)[C@@H](O)C2)no1`, for which the Percent Effect was found to be 2.78%.

As to `Cc1nnc(SCC(=O)c2cc3c(cc2Cl)NC(=O)C3)s1`, the Percent Effect was determined as 2.63%.

On to `CNc1nc2c(s1)C(c1cccc(Cl)c1Cl)CC(=O)N2` (configuration not stated), for which the Percent Effect amounted to 42.5%.

`CNC(=O)[C@@]12CCCN(c3ncccn3)[C@@H]1CN(c1ncc(F)cn1)C2`: the Percent Effect came out at 16.8%.

Consider `O=c1[nH]c2cc3c(cc2cc1CN1CCCC1c1ccccn1)OCO3` (configuration not stated), for which the Percent Effect came to 14.5%.

With `CC(C)c1nnc(N2C[C@@H]3CC[C@H](C2)N(CC2CCC2)C3)s1`, the Percent Effect is 19.1%.

In the case of `O=C(CC1CCCC1)Nc1ccc(-n2cc(Br)cn2)nc1`, the Percent Effect was 10.5%.

On to `COc1ccc(CNC(=O)Nc2ccc(CN3CCOC3=O)cc2)cc1`, for which the Percent Effect turned out to be 15.2%.

On to `Cn1cc(NS(=O)(=O)c2ccc3c(c2)CCCC3)ccc1=O`, for which the Percent Effect is 41.8%.

Regarding `COc1ccc(CC(=O)N(C)c2cccnc2N(C)C)c(Cl)c1`, the Percent Effect is 57.1%.

Regarding `Cc1[nH]/c(=N\C(=O)c2csc(NCC(C)C)n2)sc1C`, the Percent Effect was 20.9%.

In the case of `Cc1cc(C(=O)NCC(F)(F)F)c2c(C3CCCN3)noc2n1` (configuration not stated), the Percent Effect came out at 71.7%.

With `CN(C(=O)c1ccccc1NCC(=O)O)C(C1CC1)C1CC1`, the Percent Effect was determined as -4.2%.

For `COc1cc(C#N)ccc1OC12CCCN(CC1)C2` (configuration not stated), the Percent Effect was found to be 23.1%.
